Source: PubChem BioAssay (NCATS)
“And” between values parts separate entries of the source, which are not always exact repeats. Identical values can stand only once. Results filed as inconclusive are left out. The source made the active and inactive calls. Unless noted, no rule for the calls is given here.

Key:
[1] = qHTS profiling of the MIPE4 collection as inhibitors of Plasmodium falciparum (3D7) proliferation (AID 743344);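 also: scaled between DMSO vehicle wells and 0.29 µM artemisinin as full inhibition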; settings: P. falciparum 3D7 in erythrocytes, SYBR Green DNA fluorescence, 72 h; at 28.5 µM
Procedure, shortened: (§1)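 Parasite DNA was quantified by SYBR Green I fluorescence (ex 485, em 535 nm) after overnight lysis in saponin/Triton buffer at room temperature. Cultures at 0.3% parasitemia and 2.5% hematocrit were first exposed to compound for 72 h at 37 C; signals were normalised to artemisinin (0.29 uM) and vehicle wells.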

[2] = qHTS profiling of the MIPE4 collection as inhibitors of Plasmodium falciparum (DD2) proliferation (AID 743345); settings: P. falciparum Dd2 in erythrocytes, SYBR Green DNA, 72 h; at 28.5 µM unless noted
Procedure, shortened: as §1

[3] = qHTS profiling of the MIPE4 collection as inhibitors of Plasmodium falciparum (DD2) proliferation (Rep 2) (AID 743346); settings: P. falciparum Dd2 in erythrocytes, SYBR Green DNA, 72 h; at 28.5 µM
Procedure, shortened: as §1

[4] = qHTS profiling of the MIPE4 collection as inhibitors of Plasmodium falciparum (HB3) proliferation (AID 743347);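 also: plate controls were DMSO vehicle wells for no effect and artemisinin wells for full effect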; settings: P. falciparum HB3 in erythrocytes, SYBR Green DNA, 72 h; at 28.5 µM
Procedure, shortened: as §1

[5] = High-throughput drug toxicity screening in the BPDCN cell line Gen2.2 (AID 1224824); settings: Gen2.2 BPDCN cells; at 45.8 µM (top of the series);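 also: cells exposed to compounds for 48 h before reading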
Procedure, shortened: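 CellTiter-Glo luminescence read after 48 h compound exposure at 37 C defines viability; percent activity set with DMSO as 100% and bortezomib (9.2 uM final) as 0%. 500 exponentially growing cells per well, RPMI plus 10% FBS.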

[6] = High-throughput drug toxicity screening in the BPDCN cell line Cal-1 (AID 1224825); settings: Cal-1 BPDCN cell viability, qHTS; at 45.8 µM (top of the series)
Procedure, shortened: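 Percent activity derived from CellTiter-Glo luminescence, scaling DMSO to 100% and 9.2 uM final bortezomib to 0%. BPDCN Cal-1 cells (500/well, RPMI plus 10% FBS) incubated with compounds 48 hours at 37C before reading.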

[7] = qHTS assay for cell viability of HEK293 cells (AID 743288; active = well fitted curve in the direction sought with a large enough effect; an effect the other way counts as inactive or inconclusive; also: % is scaled to controls: 0 for no effect and ±100 for the full control effect; nearly all actives have a fitted effect of over 50% in size); settings: ATP luminescence (CellTiter-Glo), 18 h; max response: stronger effect = lower value
Procedure, shortened: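 Readout is luciferase-coupled ATP content (CellTiter-Glo luminescence, 30 min room temperature) as a measure of metabolically competent cells. Parental HEK293 cells were plated 5 h or more before compound addition, then treated 18 h at 37 C.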

[8] = qHTS assay for cell viability of the p53RE-bla HCT-116 cell line (AID 743292; active = well fitted curve in the direction sought with a large enough effect; an effect the other way counts as inactive or inconclusive; also: % is scaled to controls: 0 for no effect and ±100 for the full control effect; nearly all actives have a fitted effect of over 55% in size); settings: p53RE-bla HCT-116 viability, ATP luminescence, 16 h; series mostly up to 95 µM
Procedure, shortened: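 Viability of compound-treated p53RE-bla HCT-116 cells is taken from ATP-dependent luciferase luminescence. Treatment lasts 16 h at 37 C after a 5 h settling period; detection follows 30 min at room temperature.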

[9] = qHTS profiling for inhibitors of Plasmodium falciparum (3D7) proliferation (AID 743322);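 also: infected erythrocytes exposed to compound for 72 h before lysis; 100% = DMSO vehicle wells and 0% = 0.29 µM artemisinin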; settings: P. falciparum 3D7 proliferation; at 28.7 µM (top of the series) unless noted
Procedure, shortened: as §1

[10] = qHTS profiling for inhibitors of Plasmodium falciparum (DD2) proliferation (AID 743323); settings: lower = more inhibition; at 28.7 µM (top of the series) unless noted
Procedure, shortened: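 1536-well qHTS; infected RBCs 0.3% parasitemia/2.5% Hct final; cpd 72 h 37 C 5% CO2; lysis buffer + SYBR Green I, o/n RT dark; FI 485/535; norm. to 0.29 uM artemisinin and DMSO, plate-stack corrected.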

[11] = qHTS profiling for inhibitors of Plasmodium falciparum (HB3) proliferation (AID 743324; active = well fitted curve in the direction sought with a large enough effect; an effect the other way counts as inactive or inconclusive;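 also: 100% = DMSO vehicle wells and 0% = artemisinin-treated control wells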); settings: Plasmodium falciparum HB3 blood-stage proliferation; at 28.7 µM (top of the series) unless noted
Procedure, shortened: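 SYBR Green fluorescence (485 ex/535 em) of lysed cultures, incubated overnight at room temperature in the dark, quantifies parasite DNA. Infected erythrocytes at 0.3% parasitemia and 2.5% hematocrit were exposed 72 h; values normalized to DMSO and 0.29 uM artemisinin controls.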

[12] = Immunotoxin (SS1P) sensitization/mitigation study. Vehicle arm (DMEM) (AID 1159513); settings: cell viability with vehicle (DMEM); series mostly up to 46.1 µM; also: potency is read from the fitted curve at half-maximal effect

| SMILES | parasite growth, % of DMSO control [1] | parasite growth remaining, % of DMSO control (lower = more inhibition) [2] | parasite growth, % of control (lower = inhibition) [3] | growth, % of control [4] | cell viability, % of control (lower = more cytotoxic) [5] | viability (% of control) [6] | max response [7] | Potency [8] | remaining parasite growth % (stronger effect = lower value) [9] | activity, percent of control [10] | remaining proliferation (% of control), lower = more inhibition [11] | Potency [12] |
| --- | --- | --- | --- | --- | --- | --- | --- | --- | --- | --- | --- | --- |
| COc1ccc(C(=O)c2c(C)n(CCN3CCOCC3)c3cc(I)ccc23)cc1 | 44.6% | 85% | 35.4% | 33.7% | 4.27% | 5.23% | – | – | – | – | – | – |
| CN(C)NC(=O)CCC(=O)O | 91.1% | 101% | 141% | 106% | 121% | 96.3% | 1.56% (inactive) and -3.81% (inactive) | inactive | – | – | – | – |
| Cc1c(C(=O)Nc2cccc(C(F)(F)F)c2)cc(-c2ccccc2)n1CCCN1CCOCC1 | 19.9% | 69.6% | 16.5% | 10.9% | 52.7% | 37.9% | – | – | 8.32% | 17.4% | 9.01% | 23.5 µM (active) |
| CCC(=O)OC1CCC2C3CCC4=CC(=O)CC[C@@]4(C)C3CC[C@]12C (some centres not stated) | 89.9% | 96.4% | 125% | 94.7% | 223% | 105% | – | – | – | – | – | – |
| C[C@H]([C@H](O)CCC(C)(C)O)[C@H]1CC[C@@]2(O)C3=CC(=O)[C@@H]4C[C@@H](O)[C@@H](O)C[C@]4(C)[C@@H]3CC[C@]12C | 93.7% | 99.4% | 93.3% | 59% | 127% | 110% | – | – | – | – | – | – |
| CC[C@@H](C(N)=O)N1CCCC1=O | 69.9% | 90.5% | 46.9% | 78.5% | 211% | 113% | – | – | – | – | – | – |
| COCC1(CO)C(=O)C2CCN1CC2 (configuration not stated) | 94.3% | 85.2% | 42% | 87.2% | 4.6% | 2.52% | – | – | – | – | – | – |
| CCOC(=O)c1cncn1[C@H](C)c1ccccc1 | 46.8% | 98% | 70.6% | 67.6% | 124% | 105% | – | – | – | – | – | – |
| COC1=CC(C)=C[C@@H](C)[C@@H](O)[C@@H](C)CC(C)=CC=C[C@H](OC)[C@H]([C@@H](C)[C@@H](O)[C@H](C)[C@@]2(O)C[C@@H](O)[C@H](C)[C@@H](C(C)C)O2)OC1=O | 6.56% | 6.47% | 13.8% | 8.98% | 67.2% | 18.4% | – | – | – | – | – | – |
| C[C@]12CCC(=O)C(O)=C1CC[C@@H]1[C@H]3CCC(=O)[C@@]3(C)CC[C@@H]12 | 77.1% | 94.3% | 71.5% | 54.8% | 78% | 116% | – | – | – | – | – | – |
| C[C@@H]1[C@H](O)[C@@H](C)C=CC=CCCC=CC=CC=CC=C[C@H](O[C@H]2O[C@@H](C)[C@H](O)[C@@H](N)[C@@H]2O)CC2O[C@](O)(C[C@@H](O)[C@H](O)CC[C@@H](O)C[C@@H](O)C[C@@H](O)CC(=O)O[C@H]1C)C[C@H](O)[C@H]2C(=O)O | 94.4% | 103% | 97.5% | 83.8% | 152% | 124% | – | – | – | – | – | – |
| CC(C)(Sc1ccc(CCN(CCCCC2CCCCC2)C(=O)NC2CCCCC2)cc1)C(=O)O | – | – | – | – | – | – | – | – | – | – | – | inactive |
| C[C@]12CC[C@H](O)CC1=CC[C@H]1[C@H]3CCC(=O)[C@@]3(C)CC[C@@H]12 | 72.2% | 97.4% | 108% | 98.3% | 136% | 104% | – | – | – | – | – | – |
| CN(C)[C@@H]1C(=O)C(C(N)=O)=C(O)[C@@]2(O)C(=O)C3=C(O)c4c(O)cccc4[C@@](C)(O)[C@H]3[C@H](O)[C@@H]12 | 29.4% | 45.1% | 32% | 19.3% | 109% | 100% | -3.99% (inactive) and -10.9% (inactive) and -2.39% (inactive) | inactive | – | – | – | – |
| CC[C@H]1C=CC=CC[C@@H](C)[C@H](O)[C@@](C)(O)C(=O)[C@@H](C)[C@H](O)[C@@H](C)C(=O)[C@@H](C)[C@H](O)[C@@H](C)C=CC(=O)O[C@@H]2[C@@H](C)[C@H](CC1)O[C@]1(CC[C@H](C)[C@H](C[C@@H](C)O)O1)[C@H]2C | 16.9% | 6.38% | 20.2% | 8.5% | 8.73% | 6.39% | – | – | – | – | – | – |
| C[C@]12CC[C@H]3[C@@H](CCC4=CC(=O)CC[C@@]43C)[C@H]1CC[C@H]2OC(=O)CCC1CCCC1 | 7.86% | 15.6% | 18.3% | 6.49% | 94% | 104% | – | – | – | – | – | – |
| C[C@@H]1CC[C@@]2(OC1)O[C@H]1C[C@H]3[C@@H]4CC=C5C[C@@H](O[C@@H]6O[C@H](CO)[C@@H](O[C@@H]7O[C@@H](C)[C@H](O)[C@@H](O)[C@@H]7O)[C@H](O)[C@@H]6O[C@@H]6O[C@@H](C)[C@H](O)[C@@H](O)[C@@H]6O)CC[C@]5(C)[C@@H]4CC[C@]3(C)[C@@H]1[C@H]2C | 57.2% | 52.8% | 61.5% | 28.8% | 10.6% | 12.9% | – | – | – | – | – | – |
| C[C@]12CC[C@H]3[C@@H](CCC4=CC(=O)CC[C@@]43C)[C@H]1CC[C@H]2O | 78.5% | 90.8% | 93.2% | 86.3% | 83.2% | 101% | – | – | – | – | – | – |
| CC(C)(C)c1cc(C=C(C#N)C#N)cc(Br)c1O | 34.5% | 93.3% | 37.3% | 34.7% | 12.6% | 11% | – | – | – | – | – | – |
